Compound activity as filed in PubChem.
This is a sample that favours compounds with a hit; in the whole collection about 3.5% have one here.
BoNT-A LC inh2: BoNT A light chain protease inhibition. hit rate 0.17% among 360,000. multiplex microsphere protease substrate cleavage, flow cytometry. inhibition, % at 10 µM; also: plate controls were buffer without enzyme for full effect and enzyme alone for no effect
BoNT F protease: blocks Botulinum neurotoxin F light chain protease. hit rate 0.22% among 360,000. inhibition, % at 10 µM. AID 588497. Multiplex microsphere protease cleavage assay, flow cytometry; in the data active = inhibition above about 35%, passing the limit was not always enough; inconclusive = no clear call, values can overlap the other calls; also: plate controls were buffer without enzyme for full effect and enzyme alone for no effect
Anthrax LF inh2: inhibitors of Bacillus anthracis lethal factor protease; multiplex microsphere protease cleavage assay, LF; inhibition, % at 10 µM; hit rate 0.12% among 360,000; AID 588501; also: plate controls were buffer without enzyme for full effect and enzyme alone for no effect
Bead autofluor: compound fluorescence in toxin protease inhibitor counterscreen. compound autofluorescence counterscreen, microsphere flow cytometry; hits give high values. fluorescence intensity (concentration not given with the values). hit rate 3.1% among 360,000. AID 624483; in the data active = fluorescence intensity above about 16000; inconclusive = no clear call, values can overlap the other calls
BJeLR lethal: BJeLR cell viability loss; BJeLR (HRASV12) viability, CellTiter-Glo ATP luminescence, 48 h; inhibition, % (concentration not given with the values); hit rate 0.17% among 300,000; AID 1554; in the data active = inhibition above about 50%; inconclusive = no clear call, values can overlap the other calls
* marks the source's active call; other numbers are inactive results. Rule as the data show it, unless noted: active = inhibition above about 30%; inconclusive = no clear call, values can overlap the other calls; inactive = below that.

For CCCOC(=O)CCCN1C(=O)/C(=C2\SC(=S)N(CCCC(=O)OCCC)C2=O)SC1=S the results were BoNT-A LC inh2 81.4*, BoNT F protease inconclusive, Anthrax LF inh2 5.8, Bead autofluor 3940 and BJeLR lethal 12.3.
CCOC(=O)c1sc(=S)n(-c2ccccc2OC)c1N was read as BoNT-A LC inh2 0.0, BoNT F protease -6.7, Anthrax LF inh2 -1.2, Bead autofluor 2343 and BJeLR lethal -2.7.
N#C/C(=C\c1cccc(OCC(=O)O)c1)c1nc2ccccc2[nH]1 was read as BoNT-A LC inh2 0.7, BoNT F protease -36.1, Anthrax LF inh2 -4.4, Bead autofluor 3848 and BJeLR lethal -6.1.
For CCOC(=O)c1ccc(NC(=O)Nc2ccc(S(N)(=O)=O)cc2)cc1 the results were BoNT-A LC inh2 -5.1, BoNT F protease -8.5, Anthrax LF inh2 -0.3, Bead autofluor 24361* and BJeLR lethal 6.7.
`CCn1nc(C)c(CN2CCCC(CO)(Cc3cccc(Cl)c3)C2)c1C` (configuration not stated) gave BoNT-A LC inh2 -0.3, BoNT F protease -2.5, Anthrax LF inh2 0.6, Bead autofluor 3710 and BJeLR lethal 3.5.
Screening Cc1ccc(C)c(OCCCCn2ccnc2)c1 returned BoNT-A LC inh2 0.2, BoNT F protease 0.4, Anthrax LF inh2 1.7, Bead autofluor 10363 and BJeLR lethal 5.8.
Cc1cccc2cc(C(c3nnnn3Cc3ccccc3)N3CCN(c4ccccc4)CC3)c(=O)[nH]c12 (configuration not stated) was read as BoNT-A LC inh2 -3.6, BoNT F protease -8.1, Anthrax LF inh2 -3.4, Bead autofluor 18218* and BJeLR lethal 4.8.
For O=C(CN1CCCCCC1)Nc1ccccc1F the results were BoNT-A LC inh2 0.0, BoNT F protease -5.4, Anthrax LF inh2 0.7, Bead autofluor 4604 and BJeLR lethal -12.1.
COc1ccc(CCN(C)C(=O)CSc2ncnc3sccc23)cc1OC was read as BoNT-A LC inh2 0.1, BoNT F protease 5.5, Anthrax LF inh2 -0.6, Bead autofluor 4607 and BJeLR lethal -1.3.
O=S1(=O)CCN(C2CCCC2)CC1 was read as BoNT-A LC inh2 -0.8, BoNT F protease -4.6, Anthrax LF inh2 -5.7 and Bead autofluor 4076.
`Clc1ccc(-c2noc(CN3CCOCC3)n2)cc1` gave BoNT-A LC inh2 -5.5, BoNT F protease -1.6, Anthrax LF inh2 inconclusive, Bead autofluor 3726 and BJeLR lethal 8.8.
`COc1cc(C(C[N+](=O)[O-])c2c(C)[nH]c3ccccc23)cc(OC)c1OC` (configuration not stated) gave BoNT-A LC inh2 -0.3, BoNT F protease -3.2, Anthrax LF inh2 -1.5, Bead autofluor 21574* and BJeLR lethal 5.0.
For Cc1nnc(NC(=O)C2CCN(c3nnnn3-c3ccccc3)CC2)s1 the results were BoNT-A LC inh2 inconclusive, BoNT F protease 2.8, Anthrax LF inh2 -4.4, Bead autofluor 21118* and BJeLR lethal -2.6.
COC(=O)C1=C(C)NC2=C(C(=O)CCC2)C1c1ccsc1 (configuration not stated) was read as BJeLR lethal -3.0.
For O=S(CC(O)COCc1ccc(Cl)cc1)c1ccccn1 (configuration not stated) the results were BoNT-A LC inh2 3.3, BoNT F protease 1.6, Anthrax LF inh2 1.7, Bead autofluor 21318* and BJeLR lethal -2.2.
Screening COC(=O)c1sc(SC)c2c1CC(C)(C)C/C2=N/O returned BoNT-A LC inh2 -1.2, BoNT F protease -6.3, Anthrax LF inh2 -6.5, Bead autofluor 5723 and BJeLR lethal -13.7.
COc1ccccc1N1CCN(Cc2c(F)cccc2Cl)CC1 was read as BoNT-A LC inh2 -1.3, BoNT F protease -2.2, Anthrax LF inh2 -0.8, Bead autofluor 21264* and BJeLR lethal 11.2.
For COc1ccc(C2=Nn3c(nnc3-c3cccnc3)SC2)cc1 the results were BoNT-A LC inh2 0.1, BoNT F protease -4.0, Anthrax LF inh2 1.3, Bead autofluor 9427 and BJeLR lethal 5.5.
CC(C)(C)NC(=O)CN(C(=O)CS(=O)CC(=O)Nc1ccc(F)cc1)c1ccc(F)c(Cl)c1 (configuration not stated) was read as BoNT-A LC inh2 -1.4, BoNT F protease -3.1, Anthrax LF inh2 -0.5, Bead autofluor 20160* and BJeLR lethal -8.8.
Screening COc1ccc(N2CCN(CC(=O)N3CCC(C)CC3)CC2)cc1 returned BoNT-A LC inh2 -3.0, BoNT F protease -4.2, Anthrax LF inh2 -1.1, Bead autofluor 17583* and BJeLR lethal -6.8.
Screening COc1ccc2c(C(=O)CN3CCN(c4ccccc4)CC3)c[nH]c2c1 returned BoNT-A LC inh2 inconclusive, BoNT F protease -0.6, Anthrax LF inh2 -1.8, Bead autofluor 24933* and BJeLR lethal 2.7.
For COc1ccc(-c2csc(C)n2)cc1OC the results were BoNT-A LC inh2 0.4, BoNT F protease 3.8, Anthrax LF inh2 -2.7, Bead autofluor 23023* and BJeLR lethal -6.1.
CC1CCN(C(=O)c2cc3nc(-c4ccccc4)cc(-c4ccccc4)n3n2)CC1 was read as BoNT-A LC inh2 -2.2, BoNT F protease -2.2, Anthrax LF inh2 0.3, Bead autofluor 20793* and BJeLR lethal -11.5.
COc1cc(C(=O)Oc2ccc3c(c2)OCC3=O)cc(OC)c1OC was read as BoNT-A LC inh2 1.0, BoNT F protease 43.7*, Anthrax LF inh2 2.2, Bead autofluor 4422 and BJeLR lethal 7.3.
c1ccc(-c2cn3c(n2)CCC3)cc1 was read as BoNT-A LC inh2 -0.3, BoNT F protease -5.5, Anthrax LF inh2 -3.2, Bead autofluor 2699 and BJeLR lethal 2.9.
`O=C(CCCc1nc(-c2ccc(Cl)cc2)no1)N1CCOCC1` gave BoNT-A LC inh2 0.0, BoNT F protease -5.7, Anthrax LF inh2 3.4, Bead autofluor 5296 and BJeLR lethal 8.3.
Screening O=C(Nc1cccc(C(F)(F)F)c1)c1ccc2sc([C@H]3C[C@H](O)[C@@H](CO)O3)nc2c1 returned BoNT-A LC inh2 -0.4, BoNT F protease -3.8, Anthrax LF inh2 -5.9 and Bead autofluor 2813.
Screening Cc1cccc(-c2cc3c(N=O)c4ccccc4c-3n[nH]2)c1 returned BoNT-A LC inh2 0.4, BoNT F protease 1.9, Anthrax LF inh2 -0.3, Bead autofluor 2153 and BJeLR lethal 16.7.
Screening CC(=O)CSc1nsc(SCC(C)=O)c1C#N returned BoNT-A LC inh2 7.4, BoNT F protease -13.3, Anthrax LF inh2 9.0, Bead autofluor 3429 and BJeLR lethal 2.4.
CCOC(=O)CCc1c(C)c2ccc(OC(C)C(=O)OCC)c(C)c2oc1=O (configuration not stated) was read as BoNT-A LC inh2 1.7, BoNT F protease 1.8, Anthrax LF inh2 0.4, Bead autofluor 20895* and BJeLR lethal 4.1.
